Sampled rows, rich in hits. Any-hit rate of the full collection: about 9.8%.
HTT aggregate – qHTS Multiplex Assay to Identify Dual Action Probes in a Cell Model of Huntington: Aggregate Formation (GFP). Potency, µM (doses to about 46.1 µM), for inactives: top-dose activity change, negative = inhibition, hits mostly inhibitors. 220,000 compounds, 1.1% hits. AID 1688, 2009. PC12 HttQ103-GFP aggregates, Acumen cytometry, 40 h; active means well fitted curve in the direction sought with a large enough effect; inconclusive means small, poorly fitted or top-dose-only effect, or another doubt; inactive means no such curve, though single readings can be large; an effect the other way counts as inactive or inconclusive; further: potency means the concentration at half of the fitted maximal effect; on the % scale 0 is the no-effect control and ±100 the full control effect; nearly all actives have a fitted effect of over 60% in size
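Compounds (qHTS titration) were added to PC12 cells expressing an ecdysone-driven HTT exon 1 Q103–GFP fusion after induction with 100 nM tebufenozide. Aggregate formation was measured as GFP objects in cell lysates.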
ALDH1A1 block – qHTS Assay for Inhibitors of Aldehyde Dehydrogenase 1 (ALDH1A1) | Aldehyde dehydrogenase 1A1 (Homo sapiens), P00352 | Purified ALDH1A1, NADH fluorescence, propionaldehyde substrate | Potency, µM (titrated, usually from 75.3 µM), for inactives: at the highest dose activity, negative = inhibition, hits mostly inhibitors | 220,000 compounds, 7.3% hits;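 further: potency means the concentration at half of the fitted maximal effect; plate controls were no enzyme wells and a reference inhibitor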
CBFb RUNX1 block – qHTS Assay for Compounds Blocking the Interaction Between CBF-beta and RUNX1 for the Treatment of Acute Myeloid Leukemia. Runt-related transcription factor 1 (Homo sapiens) + Core-binding factor subunit beta …. AlphaScreen CBFb-His/RUNX1-biotin binding, biochemical. Potency, µM (series often up to 59.8 µM), for inactives: at the highest dose activity, negative = inhibition, usual class: inhibitors. 230,000 tested, under 10 active; active means well fitted curve in the direction sought with a large enough effect; inconclusive means small, poorly fitted or top-dose-only effect, or another doubt; inactive means no such curve, though single readings can be large; an effect the other way counts as inactive or inconclusive; further: % of control where 0% means no effect
Target sequence (Q01196 whole entry, looked up): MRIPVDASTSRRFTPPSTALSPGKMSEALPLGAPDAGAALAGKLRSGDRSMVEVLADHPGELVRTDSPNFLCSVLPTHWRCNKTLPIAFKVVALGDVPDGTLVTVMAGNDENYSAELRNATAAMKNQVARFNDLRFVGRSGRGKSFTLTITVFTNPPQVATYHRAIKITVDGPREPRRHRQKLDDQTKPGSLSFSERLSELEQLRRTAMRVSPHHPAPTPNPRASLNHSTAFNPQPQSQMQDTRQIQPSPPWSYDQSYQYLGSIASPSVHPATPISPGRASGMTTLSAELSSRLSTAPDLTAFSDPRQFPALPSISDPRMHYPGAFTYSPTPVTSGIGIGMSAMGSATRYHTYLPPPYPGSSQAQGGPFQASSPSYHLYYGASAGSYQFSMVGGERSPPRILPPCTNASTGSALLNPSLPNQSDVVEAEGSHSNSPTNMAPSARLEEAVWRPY
Target sequence (Q13951 whole entry, looked up): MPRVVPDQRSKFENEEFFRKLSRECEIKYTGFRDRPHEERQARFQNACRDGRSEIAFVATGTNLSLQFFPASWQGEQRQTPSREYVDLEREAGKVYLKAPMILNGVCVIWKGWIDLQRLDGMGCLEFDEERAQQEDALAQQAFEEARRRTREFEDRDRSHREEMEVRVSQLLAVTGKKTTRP
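His-tagged CBF-beta and biotinylated RUNX1 (30 nM each) were premixed 20 min at room temperature, exposed to compound for 15 min, then given nickel-chelate and streptavidin AlphaScreen beads (50 ng each). After 90 min, AlphaScreen signal was read.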
HPGD inh – qHTS Assay for Inhibitors of HPGD (15-Hydroxyprostaglandin Dehydrogenase); 15-hydroxyprostaglandin dehydrogenase [NAD(+)] (Homo sapiens), P15428; purified HPGD, NADH fluorescence kinetic, PGE2 substrate; Potency, µM, for inactives: top-dose activity change, negative = inhibition, actives largely listed as inhibitors; 150,000 compounds, 4.3% hits; further: potency means the concentration at half of the fitted maximal effect; on the % scale 0 is the no-effect control and ±100 the full control effect
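NADH formation kinetics: reaction with 30 uM PGE2 and 1 mM NAD+ (final), 20 nM enzyme, Tris-HCl pH 8 with Tween 20, after 15 min compound preincubation at room temperature. Fluorescence change, last versus first of five reads.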
KDM4E inh – qHTS Assay for Inhibitors of Human Jumonji Domain Containing 2E (JMJD2E); JMJD2E catalytic domain, FDH-coupled NADH fluorescence (FDH is formaldehyde dehydrogenase); Potency, µM (top dose mostly 57.1 µM), for the others: at the top dose activity change, negative = inhibition, actives largely listed as inhibitors; 230,000 compounds, 1.6% hits; Lysine-specific demethylase 4E (Homo sapiens), B2RXH2; AID 2147, 2009;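 further: potency means the concentration at half of the fitted maximal effect; 0% = wells with enzyme and -100% = buffer wells without enzyme; nearly all actives have a fitted effect of over 50% in size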
HTT cytoprotect – qHTS Multiplex Assay to Identify Dual Action Probes in a Cell Model of Huntington: Cytoprotection (ATP); PC12 HTT-Q103 induced, cytoprotection, ATP luminescence, 40 h; Potency, µM (top dose mostly 56.4 µM), for inactives: cytoprotection (ATP increase), actives largely listed as activators; 230,000 compounds, 0.14% hits; AID 1471, 2008; active means well fitted curve in the direction sought with a large enough effect; inconclusive means small, poorly fitted or top-dose-only effect, or another doubt; inactive means no such curve, though single readings can be large; an effect the other way counts as inactive or inconclusive; further: potency means the concentration at half of the fitted maximal effect; % of control where 0% means no effect; nearly all actives have a fitted effect of over 45% in size
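PC12 cells with ecdysone-inducible HTT exon 1 Q103-GFP, induced with 100 nM tebufenozide and co-treated with library compounds in a dose series (1536-well, 1500 cells/well). Cytoprotection read as ATP content by ATPlite luminescence.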
* = called active by the depositor; u = inconclusive; x = no result given; [ ] = dose if it differs, or a comment. Unless noted, the call rests on the fitted dose curve; in most records, active means well fitted inhibition curve with a large enough effect (not every such curve was filed as active); inconclusive means small, poorly fitted or top-dose-only effect, or another doubt; inactive means no such curve, though single readings can be large or run the other way.

SMILES	HTT aggregate	ALDH1A1 block	CBFb RUNX1 block	HPGD inh	KDM4E inh	HTT cytoprotect
COC(=O)c1ccc(CSC(=N)N)o1	-0.6%[9.22 µM]	2.7%	9.3%	x	6.4%	20.4%[10 µM]
CCCCCCOC(=O)c1cccnc1	5.4%	x	x	x	x	13.1%
CCN(CC(=O)Nc1ccc(N2CCOCC2)cc1)Cc1nc2ccccc2c(=O)[nH]1	15.0%	22.4µM*	1.9%	-25.5%	4.4%	-29.4%
Cc1cc(N)c2ccccc2[n+]1CCCCCCCCCC[n+]1c(C)cc(N)c2ccccc21	u	-6.5%	u	-13.8%	u	-150.5%
N#Cc1cnc(NOCc2ccc(Cl)cc2)nc1	-8.9%	6.0%	21.0%	x	13.9%	13.6%[10 µM]
O=S(=O)(Nc1ccccc1)c1ccc(Oc2ncc(C(F)(F)F)cc2Cl)cc1	u	1.6%	24.3%	-27.5%	-18.6%	u
COc1ccccc1NS(=O)(=O)c1cc(NC(=O)CCC2CCCC2)ccc1N1CCOCC1	u	15.8µM*	17.7%	x	-2.3%	-7.6%
CCOC(=O)c1sc(=S)n(C)c1NC(=O)c1ccccc1Cl	-11.2%	31.6µM*	3.1%	28.2µM*	-4.9%	5.6%[10 µM]
O=C(O)c1ccc2c(c1)C(=O)/C(=C\c1ccco1)C2=O	-0.3%	u	u	x	-29.1%	24.6%[10 µM]
Cc1cc(=O)n2c(C(=O)Nc3ccc(C(=O)OC(C)C)cc3)c(C(=O)Nc3ccccc3)sc2n1	4.6%	-14.4%	-16.9%	x	0.1%	11.3%[10 µM]
C=CCNC(=S)NN=C1CCCCCCC1	8.0%	0.891µM*	-2.8%	x	-13.3%	5.5%[10 µM]
COc1ccccc1NC(=O)Cn1nc(Cc2cccnc2)c2ccccc2c1=O	-21.0%[9.22 µM]	x	2.9%	x	2.7%	-12.0%[10 µM]
O=C(CSc1nc(-c2ccco2)cc(C(F)(F)F)n1)Nc1ccc2c(c1)CCC2	15.5%	1.8%	8.4%	-19.7%	-2.2%	-10.8%[0.074 µM]
Cc1cc(OCC(=O)N2CCCC2)cc(C)c1Cl	2.0%	26.3%	7.3%	11.2µM*	3.1%	9.9%
COc1ccc2c(c1)c1ncn(Cc3ccco3)c(=O)c1n2C	10µM*	u	2.1%	u	u	-29.4%
CN(C)/C=C/C(=O)c1cnc(-c2cccc(Cl)c2)s1	-4.5%	u	1.2%	x	2.4%	-27.1%
CCCCCCC(C)n1[nH]c(=O)c2c(C)cc(=O)[nH]c21 (stereo unspecified)	11.2µM*	6.8%	11.6%	-10.6%	3.2%	-29.9%[0.074 µM]
CCN(C(=O)c1ccc(C(C)(C)C)cc1)c1nnc(Cn2nnc3ccccc32)s1	6.31µM*	-4.2%	0.8%	-19.6%	2.3%	15.8%[10 µM]
C=CCOc1c(Cl)cc(CNc2ccc(N(C)C)cc2)cc1OC	-2.3%	2µM*	-0.7%	u	3.5%	u
COc1ccc2cc(C(c3nnnn3Cc3ccccc3)N3CCCCCC3)c(=O)[nH]c2c1 (stereo unspecified)	23.6%	14.1µM*	5.5%	-7.8%	u	-28.0%[10 µM]
Cc1ccc(Cn2c(-n3nc(C)cc3C)nc3c2c(=O)[nH]c(=O)n3C)cc1	11.2%	11.3%	7.3%	-8.2%	8.8%	-6.5%
Cc1nn(-c2ccccn2)c2c1-c1nc(N)ncc1CC2	11.2µM*	u	5.2%	u	u	-57.4%
Nc1nc(-c2cccc(NS(=O)(=O)c3ccccc3)c2)cs1	u	7.94µM*	4.4%	11.2µM*	-2.7%	7.3%[10 µM]
Cc1cc(C(=O)COc2ccccc2[N+](=O)[O-])c(C)n1C1CC1	-10.8%	31.6µM*	-13.8%	x	-3.5%	-35.1%
CC(C)(C)c1ccc(C(=O)CCCN2CCC(OC(c3ccccc3)c3ccccc3)CC2)cc1	u	x	x	x	x	-99.0%
SMILES	HTT aggregate	ALDH1A1 block	CBFb RUNX1 block	HPGD inh	KDM4E inh	HTT cytoprotect
COc1ccc(-n2c(SCC(=O)NCCC(C)C)nc3ccsc3c2=O)cc1	28.4%	20µM*	2.3%	u	6.5%	16.6%
CC1(C)CC(=O)C(C=NCCN2CCN(C3CC(=O)N(c4cccc(Br)c4)C3=O)CC2)=C(O)C1 (stereo unspecified)	2.4%	25.1µM*	4.2%	x	-2.2%	-2.6%
COc1ccc(C(=O)OC(C)C(=O)Nc2cc(C(F)(F)F)ccc2Cl)c(OC)c1OC (stereo unspecified)	-2.6%	10.0%	-20.3%	25.1µM*	u	-1.5%[10 µM]
O=P(Cc1cc(Br)cc(Br)c1OCCO)(c1ccccc1)c1ccccc1	19.7%[9.22 µM]	x	3.9%	x	2.0%	30.8%[10 µM]
CC(C)(C)NC(=O)[C@H]1CC[C@H]2[C@@H]3CC[C@H]4NC(=O)C=C[C@]4(C)[C@H]3CC[C@]12C	x	-4.1%	4.0%	-11.4%	4.2%	x
CCn1c(C)nc2cc(C(=O)NNC(=S)Nc3ccccc3Cl)ccc21	4.4%	31.6µM*	6.7%	-25.1%	-14.8%	-3.3%[10 µM]
COc1cc2c(cc1OC)-c1cc3nc4ccccc4nc3n1C(C)(C)C2	x	u	x	u	4.47µM*	-2.5%
Nc1nc(NCc2ccco2)nc(N2CCCCC2)c1[N+](=O)[O-]	23.0%	3.98µM*	-11.9%	-5.1%	-6.5%	x
O=C(Cc1ccccc1)Nc1cccc(N2C(=O)C=CC2=O)c1	u	0.708µM*	-6.8%	3.55µM*	11.0%	14.4%[0.074 µM]
Cc1ccc(S(=O)(=O)NN2C(=O)c3ccccc3NC2c2ccccn2)cc1 (stereo unspecified)	-8.3%	u	5.1%	x	u	-4.8%
CN(C)CCNC(=O)c1cccc(S(=O)(=O)Nc2ccccc2F)c1	19.6%	-94.8%	-2.3%	x	6.3%	0.5%[10 µM]
C/C(=N\NC(=O)CNC(=O)C1COc2ccccc2O1)c1ccc(Cl)cc1 (stereo unspecified)	-12.9%[9.22 µM]	x	-6.8%	x	5.6%	2.1%[10 µM]
CCn1cc(Br)c(C(=O)Nc2ccc(OC)cc2)n1	-9.9%	3.8%	11.2%	-3.3%	-3.5%	-21.5%
C=C1CCC(O)C/C1=C/C=C1\CCC[C@]2(C)[C@@H]([C@H](C)/C=C/[C@H](C)C(C)C)CC[C@@H]12 (stereo partly specified)	4.0%	x	x	x	x	10.9%
CC(C)C[C@H](N)C(=O)O	x	5.8%[13.5 µM]	x	-2.1%	x	12.8%[10 µM]
Cc1ccc(C2Oc3ccccc3C3=C2C(c2cccs2)n2ncnc2N3)cc1 (stereo unspecified)	-18.5%	11.2µM*	-15.7%	-14.2%	u	-53.9%

Source: PubChem
